Test results published in PubChem BioAssay.
The source made the active and inactive calls.

Columns and labels:
[1] = E. coli DRC41 culture turbidity changes, primary screen, E. coli filamentation inducer project, strain DRC41, OD650, 48 h (AID 1152);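 also: E. coli MC1000 strain DRC41 lacking acrAB efflux pump and sulA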; conditions: E. coli DRC41 (acrAB sulA), higher = more signal, called active from +8 up or from −8 down
[2] = small-molecule binders of probe aLefty1, primary screen, biochemical, small-molecule microarray, 635/667 nm fluorescence (AID 1153); conditions: higher = more signal;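 also: score merges spot fluorescence with signal-to-noise ratio from the scanned slide images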
[3] = PSAC antagonists in infected red cells, primary screen, cell-based, P. falciparum Indochina, OD700, 1 h (AID 1154); conditions: P. falciparum Indochina infected RBC osmotic lysis, higher = more signal, called active from +8 up or from −8 down
[4] = PSAC antagonists in infected red cells, primary screen, cell-based, P. falciparum Indochina, OD700, 2 h (AID 1155);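 also: lysis reports solute entry through the parasite surface anion channel PSAC; channel blockers reduce lysis of infected cells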; conditions: P. falciparum Indochina infected erythrocytes, osmotic lysis OD700; higher = more signal, called active from +8 up or from −8 down
[5] = osmotic lysis modulators in infected erythrocytes, primary screen, PSAC antagonist project, cell-based, P. falciparum Indochina, OD700, 3 h (AID 1156); conditions: higher = more signal, called active from +8 up or from −8 down
[6] = PSAC antagonists in infected red cells, primary screen, cell-based, P. falciparum Indochina, OD700, 18 h (AID 1157); conditions: P. falciparum Indochina infected erythrocytes, osmotic lysis OD700, 18 h; higher = more signal, called active from +8 up or from −8 down
[7] = modulators of S6 phosphorylation in cells, primary screen, cell-based, A549, cytoblot, luminescence, serum-stimulated (AID 1158); conditions: A549 phospho-S6 cytoblot, 5 h, higher = more signal;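 also: serum-stimulated A549 lung adenocarcinoma cells; signal is phosphorylated S6 detected by cytoblot immunostaining with HRP secondary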
[8] = target: NADPH oxidase 2 (Homo sapiens) (UniProt P04839); assay: NOX2-dependent H2O2 signal modulators, primary screen, NOX inhibitor project, cell-based, HEK293-NOX2, PMA-stimulated, Amplex Red fluorescence (AID 1159); conditions: 45 min, higher = more signal, called active from +8 up or from −8 down; also: test concentration not given here
NADPH oxidase 2 (Homo sapiens), sequence (P04839 whole entry, looked up): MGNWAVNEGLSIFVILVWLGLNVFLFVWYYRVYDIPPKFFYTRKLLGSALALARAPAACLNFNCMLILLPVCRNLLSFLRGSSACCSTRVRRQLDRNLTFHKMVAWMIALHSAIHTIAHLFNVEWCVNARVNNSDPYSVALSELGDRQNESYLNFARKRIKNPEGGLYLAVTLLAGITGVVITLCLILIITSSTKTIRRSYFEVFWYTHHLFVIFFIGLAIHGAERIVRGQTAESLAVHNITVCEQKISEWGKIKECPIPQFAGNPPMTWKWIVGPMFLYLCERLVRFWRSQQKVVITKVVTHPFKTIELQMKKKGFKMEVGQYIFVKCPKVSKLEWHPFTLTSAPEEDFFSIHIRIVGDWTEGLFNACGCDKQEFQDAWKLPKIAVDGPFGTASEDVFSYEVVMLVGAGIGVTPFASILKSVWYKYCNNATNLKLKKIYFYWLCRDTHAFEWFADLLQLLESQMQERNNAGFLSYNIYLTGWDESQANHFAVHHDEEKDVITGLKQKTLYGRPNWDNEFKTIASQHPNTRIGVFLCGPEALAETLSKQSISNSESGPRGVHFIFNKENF

[9] = target: NADPH oxidase 4 (Homo sapiens) (UniProt Q9NPH5); assay: NOX4-dependent H2O2 signal modulators, primary screen, NOX inhibitor project, cell-based, HEK293-NOX4, tetracycline-induced, Amplex Red fluorescence (AID 1160); conditions: 45 min, higher = more signal, called active from +8 up or from −8 down
NADPH oxidase 4 (Homo sapiens), sequence (Q9NPH5 whole entry, looked up): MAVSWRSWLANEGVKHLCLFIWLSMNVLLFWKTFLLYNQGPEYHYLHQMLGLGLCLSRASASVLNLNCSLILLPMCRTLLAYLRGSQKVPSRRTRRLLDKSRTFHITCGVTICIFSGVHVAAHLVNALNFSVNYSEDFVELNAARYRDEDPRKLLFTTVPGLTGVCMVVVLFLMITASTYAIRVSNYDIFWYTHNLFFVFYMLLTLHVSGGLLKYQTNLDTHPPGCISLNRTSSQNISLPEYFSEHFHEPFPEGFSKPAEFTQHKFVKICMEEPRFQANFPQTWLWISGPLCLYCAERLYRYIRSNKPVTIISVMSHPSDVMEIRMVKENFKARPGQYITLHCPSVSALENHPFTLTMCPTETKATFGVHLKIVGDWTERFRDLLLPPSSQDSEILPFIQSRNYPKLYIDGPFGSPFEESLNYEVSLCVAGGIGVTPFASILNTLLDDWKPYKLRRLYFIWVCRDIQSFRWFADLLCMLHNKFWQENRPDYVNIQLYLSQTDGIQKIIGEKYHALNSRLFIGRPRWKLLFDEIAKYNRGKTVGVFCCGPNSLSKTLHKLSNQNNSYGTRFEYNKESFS

[10] = target: NADPH oxidase 5 (Homo sapiens) (UniProt Q96PH1); assay: NOX5-dependent H2O2 signal modulators, primary screen, NOX inhibitor project, cell-based, HEK293-NOX5, Amplex Red fluorescence (AID 1161); conditions: HEK293-NOX5, ionomycin, 45 min, higher = more signal
NADPH oxidase 5 (Homo sapiens), sequence (Q96PH1 whole entry, looked up): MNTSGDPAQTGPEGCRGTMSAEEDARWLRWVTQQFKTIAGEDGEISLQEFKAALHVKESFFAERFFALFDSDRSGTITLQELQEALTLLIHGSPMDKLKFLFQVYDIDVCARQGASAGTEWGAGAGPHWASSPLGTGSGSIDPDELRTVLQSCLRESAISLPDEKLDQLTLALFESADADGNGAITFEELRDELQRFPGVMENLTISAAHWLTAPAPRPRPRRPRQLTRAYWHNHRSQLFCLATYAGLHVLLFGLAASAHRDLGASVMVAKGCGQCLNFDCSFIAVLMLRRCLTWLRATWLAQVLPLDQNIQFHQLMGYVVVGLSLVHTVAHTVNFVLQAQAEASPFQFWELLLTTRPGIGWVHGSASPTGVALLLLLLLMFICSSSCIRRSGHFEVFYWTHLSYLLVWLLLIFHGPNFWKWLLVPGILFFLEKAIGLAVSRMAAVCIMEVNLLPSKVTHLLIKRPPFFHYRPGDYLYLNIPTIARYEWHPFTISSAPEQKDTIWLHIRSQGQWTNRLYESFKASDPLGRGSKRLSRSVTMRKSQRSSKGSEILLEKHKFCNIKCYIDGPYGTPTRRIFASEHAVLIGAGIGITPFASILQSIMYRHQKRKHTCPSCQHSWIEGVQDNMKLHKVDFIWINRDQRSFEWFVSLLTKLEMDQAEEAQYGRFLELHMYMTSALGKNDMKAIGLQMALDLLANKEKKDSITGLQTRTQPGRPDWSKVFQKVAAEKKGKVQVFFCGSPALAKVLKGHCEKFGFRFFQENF

[11] = A549 cell viability effects, profiling panel, calcein-AM fluorescence, 48 h, basal (AID 1162); conditions: higher = more signal; also: test concentration not given here
[12] = adipocyte viability effects, profiling panel, cell-based, 3T3-L1 adipocytes, calcein-AM fluorescence, 48 h, basal (AID 1163); conditions: 3T3-L1 adipocytes viability, higher = more signal; also: test concentration not given here
[13] = HepG2 cell viability effects, profiling panel, calcein-AM fluorescence, 48 h, basal (AID 1164); conditions: higher = more signal; also: test concentration not given here
[14] = MM1S cell viability effects, profiling panel, calcein-AM fluorescence, 48 h, basal (AID 1165); conditions: higher = more signal;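 also: viability of MM1S multiple myeloma cells under basal unstimulated conditions; test concentration not given here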
[15] = basal RPMI8226 viability, no added stimulus, profiling panel, cell-based, calcein-AM fluorescence, 48 h, PK04 Diversity Set (AID 1166); conditions: RPMI8226 myeloma viability, higher = more signal;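 also: cells grown under basal conditions without added stimulus; test concentration not given here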
[16] = basal HepG2 mitochondrial membrane potential changes, profiling panel, cell-based, JC-1 fluorescence, 24 h, 100 nL compound (AID 1167); conditions: higher = more signal; also: test concentration not given here
[17] = basal 3T3-L1 adipocyte mitochondrial potential changes, profiling panel, cell-based, JC-1 fluorescence, 3T3-L1 adipocytes, 24 h, 100 nL compound (AID 1168); conditions: JC-1 mitochondrial fluorescence, higher = more signal, called active from +8 up or from −8 down; also: test concentration not given here
[18] = basal RPMI8226 mitochondrial membrane potential changes, profiling panel, cell-based, JC-1 fluorescence, 24 h, 100 nL compound (AID 1169); conditions: RPMI8226 myeloma, JC-1 mitochondrial potential fluorescence, higher = more signal; also: test concentration not given here
[19] = basal MM1S mitochondrial membrane potential changes, profiling panel, cell-based, JC-1 fluorescence, 24 h, 100 nL compound (AID 1170); conditions: higher = more signal; also: test concentration not given here
[20] = A549 lung cancer cell viability effects, profiling panel, resazurin fluorescence, 24 h, PK04 Diversity Set (AID 1171); conditions: higher = more signal, called active from +8 up or from −8 down; also: test concentration not given here

Compound | z-score [1] | composite z-score [2] | z-score [3] | z-score [4] | z-score [5] | z-score [6] | z-score [7] | z-score [8] | z-score [9] | z-score [10] | z-score [11] | z-score [12] | z-score [13] | z-score [14] | z-score [15] | z-score [16] | z-score [17] | z-score [18] | z-score [19] | z-score [20]
CN1CCC(CCCO)=CC1c1cccs1 (stereo not given) | -0.193 (inactive) | -0.103 | 1.77 (inactive) | 0.144 (inactive) | -0.311 (inactive) | 0.0874 (inactive) | 0.362 | 0.151 (inactive) | 0.249 (inactive) | -0.115 | 0.251 | 0.335 | 0.369 | 0.277 | 0.0383 | -0.927 | -1.51 (inactive) | 0.247 | 0.00928 | -0.0596 (inactive)
CCCC=C(CCC)[C@@H](NC(=O)OCC(C)C)c1ccccc1 | -1.93 (inactive) | 2.47 | -0.725 (inactive) | -0.732 (inactive) | 0.455 (inactive) | -1.61 (inactive) | 1.44 | -4.11 (inactive) | -3.58 (inactive) | -2.7 | -0.628 | 0.722 | -0.927 | -0.0228 | -1.71 | 0.485 | -0.594 (inactive) | 0.0132 | -0.558 | 0.292 (inactive)
COC(=O)[C@@]1(Cc2ccc(F)cc2)[C@H]2c3cc(C(=O)N(C)C)n(Cc4ccc(C)o4)c3C[C@H]2CN1C(=O)c1ccccc1 | -0.92 (inactive) | 2.34 | 5.03 (inactive) | 1.73 (inactive) | 0.951 (inactive) | 1.3 (inactive) | -0.239 | 0.455 (inactive) | 0.056 (inactive) | 0.604 | 0.0895 | -0.333 | 0.625 | -1.58 | -2.03 | 0.0211 | -1.72 (inactive) | -0.847 | -0.209 | 0.501 (inactive)
COC(=O)[C@@]1(Cc2ccccc2)[C@H]2c3cc(C(=O)N(C)C)n(Cc4ccc(OC)c(OC)c4)c3C[C@H]2CN1C(=O)c1ccccc1 | -1.95 (inactive) | 0.211 | 3.81 (inactive) | 1.2 (inactive) | 0.688 (inactive) | 1.11 (inactive) | -0.399 | -0.415 (inactive) | -0.865 (inactive) | -0.0397 | -1.29 | -0.24 | 0.148 | -1.42 | -2.64 | 0.811 | -1.12 (inactive) | -0.706 | -1.14 | -1.2 (inactive)
COCCOC(=O)N1C(=O)[C@@]2(c3cc(C#CC4(O)CCCCCC4)ccc31)[C@H](C(=O)Nc1nc3ccccc3s1)[C@H]1C(=O)O[C@H](c3ccccc3)[C@H](c3ccccc3)N1[C@@H]2c1ccccc1OCCO | 0.736 (inactive) | 0.282 | 2.48 (inactive) | 1.81 (inactive) | 0.895 (inactive) | 0.948 (inactive) | 0.476 | 1.85 (inactive) | 0.572 (inactive) | 0.908 | 1.29 | 1.14 | -0.333 | -2.18 | -3.42 | -3.05 | 1.47 (inactive) | -0.866 | -0.876 | -0.511 (inactive)
CCCCN1CC=CC23O[C@@H]4C=CCCOC(=O)C4[C@H]2C(=O)N(CCCCCO)[C@@H]3C1=O (stereo not given in full) | 0.4 (inactive) | -0.363 | 1.47 (inactive) | 0.48 (inactive) | 2.26 (inactive) | 0.331 (inactive) | -0.0028 | 1.28 (inactive) | 0.0393 (inactive) | 1.46 | 0.761 | 0.159 | 0.858 | 1.83 | 0.916 | 0.84 | 0.615 (inactive) | 0.117 | -0.832 | -0.318 (inactive)
COc1ccc([Si](C)(C)[C@@H]2[C@@H](CC(=O)N3Cc4ccccc4C[C@H]3CO)O[C@]3(C(=O)N(Cc4cccc(N5CCC5=O)c4)c4ccccc43)[C@H]2C)cc1 | -0.879 (inactive) | 0.199 | 2.84 (inactive) | 1.09 (inactive) | -0.2 (inactive) | 0.917 (inactive) | 0.275 | -0.355 (inactive) | 0.912 (inactive) | 2.11 | -0.598 | 0.832 | -0.16 | -2.1 | -2.55 | -0.372 | 1.33 (inactive) | -0.755 | -1.16 | -1.38 (inactive)
C#CCN1[C@H](/C=C/C2CC2)[C@H](Cc2ccccc2)OC(=O)[C@@H]1Cc1ccccc1 | -0.625 (inactive) | -0.306 | 0.128 (inactive) | 0.224 (inactive) | -0.491 (inactive) | -0.16 (inactive) | 0.0807 | -0.263 (inactive) | -0.367 (inactive) | -1.98 | -0.627 | 0.0556 | -0.0365 | -2.65 | -2.47 | 1.31 | -0.0709 (inactive) | -0.294 | -0.719 | 2.37 (inactive)
COC(=O)[C@@]1(Cc2ccccc2)[C@H]2c3cc(C(=O)N4CCCC4)n(Cc4ccc(O)c(OC)c4)c3C[C@H]2CN1C(=O)c1ccccc1 | -1.64 (inactive) | 0.0147 | 3.85 (inactive) | 0.496 (inactive) | 0.393 (inactive) | 0.618 (inactive) | -0.347 | -2.57 (inactive) | -6.07 (inactive) | -3.82 | 0.114 | 0.0713 | 0.876 | -1.27 | -1.65 | 0.848 | -1.63 (inactive) | 0.332 | -0.601 | -1.5 (inactive)
